Assay results reported in PubChem BioAssay (NCATS).
Inconclusive results are not listed. Entries that show only a call come without a potency. Active and inactive are the calls of the source. The call rests on the fitted dose curve; in most records, active means well fitted activation curve with a large enough effect; inconclusive means small, poorly fitted or top-dose-only effect; inactive means flat fitted curve, though single readings scatter.

test: Primary redox qHTS assay for identification of artifact compounds. (AID 1845223); conditions: Amplex Red/HRP redox cycling with DTT, fluorescence; series mostly up to 53.8 µM
From the text: PI: Alexander Tropsha Ph.D.
UNC Eshelman School of Pharmacy
University of North Carolina, Chapel Hill, North Carolina
Hits from high-throughput screening (HTS) of chemical libraries are often false positives due to their interference with the assay detection technology. In response to this problem, we generated the largest publicly available library of chemical liabilities and developed a free webtool to predict HTS artifacts, both of which are described herein. More specifically, we generated, curated, and integrated HTS datasets for thiol reactivity, redox activity, and luciferase (firefly and nano) activity. Using these curated datasets, we developed and validated several Quantitative Structure-Interference Relationship (QSIR) models to predict nuisance behavior. […] These models were employed for virtual profiling of the National Center for Advancing Translational Science's (NCATS) in-house library, and 256 compounds for each assay were selected for the experimental validation of nuisance behavior. The BA for these external predictions ranged from 58 to 78% for compounds within the applicability domains of the models. […] The models developed in this study, along with aggregation models previously developed by our group (SCAM Detective) were implemented in "Liability Predictor," an online tool which may be used as part of chemical library design or for triaging HTS hits. Both the models and the curated datasets are publicly available at https://liability.mml.unc.edu/.
SEQUENCE No. (e.g., 1, 2, 3, etc.); […] (e.g., Cells, Incubation, Reagent, etc.); VALUE; DESCRIPTION.
1; Reagent; 3 uL; Amplex Red and HRP mixture.
2; Compounds and control; 16 nL; Kalypsis pin tool (Wako USA) equipped with a 1536-well pin head. […]
6; Detection; Fluorescence, ViewLux microplate reader, 525 nm excitation, 598 nm emission.
NOTES (numbers refer to Sequence numbers above)
1. 3 uL of a mixture containing Amplex Red (25 uM final concentration) and horseradish peroxidase (HRP; 250 mU/mL final concentration) in assay buffer (HBSS) was dispensed into all wells of a 1536-well assay plate (solid-bottom black plate; Greiner Bio One, Monroe, NC).
2. A Wako Pin-tool (Wako Automation, Richmond, VA) was used to transfer 16 nL of compounds (consisting of 7-plates in qHTS format, final concentration range 18.3 nM to 114 uM) or control DA3003 (final concentration range 1.22 nM to 40 uM).
3. 15 min. incubation at room temperature protected from light.
4. 1 uL of DTT (prepared fresh; final concentration 250 uM) was dispensed for a final assay volume of 4 uL.
5. Plates were centrifuged (121xg, 15 seconds) and incubated for 30 minutes at room temperature protected from light.
6. Samples were read for fluorescence (Ex/Em = 525(20)/598(25) nm) on a ViewLux CCD imager (PerkinElmer). Data were normalized to DMSO (0% activity) and DA3003 (10 uM final concentration; 100% activity) and the resulting percent inhibition data were fitted to a 4-parameter Hill equation using NCATS in-house software.

SMILES | Potency | redox activity (% of DA3003)
CN(C)C/C=C/C(=O)Nc1ccc(C(=O)Nc2cccc(Nc3ncc(Cl)c(-c4c[nH]c5ccccc45)n3)c2)cc1 | inactive | –
C#C[C@]1(O)CC[C@H]2[C@@H]3CCC4=C/C(=N/O)CC[C@@H]4[C@H]3CC[C@@]21CC | inactive | –
C/C=C1\[C@H](O[C@@H]2O[C@H](CO)[C@@H](O)[C@H](O)[C@H]2O)OC=C(C(=O)OC)[C@H]1CC(=O)OC | inactive | –
COc1ccc(C(OC2OC(CO)C(O)C(O)C2O)C(C)O)cc1 (stereo not given) | inactive | –
C[C@H](NCc1ccc(OCc2ccccc2F)cc1)C(N)=O | inactive | –
CCC[C@@H]1C[C@@H](C(=O)N[C@H](C(C)Cl)[C@H]2O[C@H](SC)[C@H](O)[C@@H](O)[C@H]2O)N(C)C1 (stereo not given in full) | inactive | –
C=C1CC[C@H]2[C@@](C)(CCC(O)[C@@]2(C)CO)[C@@H]1C/C=C(/C(=O)O)C(O)CO (stereo not given in full) | inactive | –
OCc1ccccc1O[C@@H]1O[C@H](CO)[C@@H](O)[C@H](O)[C@H]1O | inactive | –
CC1(C)CCCC2(C)C(CO)C3CCC2C31 (stereo not given) | inactive | –
CC(C)C1=CCC(C)(O)C(OC2OC(CO)C(O)C(O)C2O)C1 (stereo not given) | inactive | –
CC1CCC(=O)CC(O)C(O)CC(=O)O1 (stereo not given) | inactive | –
CN1C(=O)c2ccccc2NC(=O)[C@]12O[C@@H]2c1cccc(O)c1 | inactive | –
CC[C@H]1OC(=O)[C@H](C)[C@@H](O[C@H]2C[C@@](C)(OC)[C@@H](O)[C@H](C)O2)[C@H](C)[C@@H](O[C@@H]2O[C@H](C)C[C@H](N(C)C)[C@H]2O)[C@@](C)(O)C[C@@H](C)[C@@H]2N[C@@H](COCCOC)OC([C@H]2C)[C@]1(C)O | inactive | –
O=c1ccn([C@@H]2O[C@H](CO)[C@@H](O)[C@H]2O)c(=O)[nH]1 | inactive | –
COc1cc(N2CCC(N(C)C)CC2)ccc1Nc1ncc(Cl)c(Nc2ccccc2P(C)(C)=O)n1 | inactive | –
C=CC(C)(C)O[C@@H]1O[C@H](CO[C@@H]2OC[C@](O)(CO)[C@H]2O)[C@@H](O)[C@H](O)[C@H]1O | inactive | –
CC(=O)OC1C=C(C(=O)O)C2(CO)CCC(C)C(C)(CCc3ccoc3)C2C1 (stereo not given) | inactive | –
CCCCN(CCCC)C(=O)CN1C[C@H](c2ccc3c(c2)OCO3)[C@@H](C(=O)O)[C@@H]1c1ccc(OC)cc1 | inactive | –
CCC[C@@H]1C[C@@H](C(=O)N[C@@H]([C@H]2O[C@H](SC)[C@H](OP(=O)(O)O)[C@@H](O)[C@H]2O)[C@H](C)Cl)N(C)C1 | inactive | –
CC1(C)NC2N(C1=O)c1ccccc1C2(O)CC(C(=O)O)n1cnc2ccccc2c1=O (stereo not given) | inactive | –

SMILES | Potency | redox activity (% of DA3003)
CC(C)(C)NCC(O)COc1cccc2c1CCCC2=O (stereo not given) | inactive | –
CC1CCC23COC(=O)C2=CC(O)CC3C1(C)CCC1=CC(=O)OC1O (stereo not given) | inactive | –
CC(C)C(=O)c1cn(CC(=O)COc2ccc(Oc3ccccc3)cc2)c2ccc(C(=O)O)cc12 | inactive | –
CC1(C)CC[C@]2(C(=O)O)CC[C@]3(C)C(=CCC4[C@@]5(C)CC[C@H](O[C@@H]6O[C@H](C(=O)O)[C@@H](O)[C@H](O)[C@H]6O)C(C)(CO)C5CC[C@]43C)C2C1 (stereo not given in full) | inactive | –
c1ccc(Nc2nc3c(s2)CCCc2[nH]ncc2-3)nc1 | inactive | –
CC1=C2C(=O)O[C@@H](c3ccoc3)[C@]2(C)CCC1 | inactive | –
CCCCNC(=O)[C@@H]1Cc2ccccc2N1C(=O)[C@@H](N)CC | inactive | –
C#Cc1cnc2[nH]c(=O)n(C(CC)CC)c2n1 | inactive | –
C=CCc1ccc(O[C@@H]2O[C@H](CO[C@@H]3O[C@H](CO)[C@@H](O)[C@H](O)[C@H]3O)[C@@H](O)[C@H](O)[C@H]2O)c(O)c1 | inactive | –
C=C(C)C(C)C1OC23CC4(CO2)C(CCC2C5(C)CCC(OC6OCC(O)C(OC7OC(CO)C(O)C(OC8OCC(O)C(O)C8O)C7O)C6OC6OC(CO)C(O)C6O)C(C)(C)C5CCC24C)C3C(C)(O)C1OC(C)=O (stereo not given) | – | 8.02% [at 11.5 µM] (inactive)
COc1c(C)c2c(c(O)c1C/C=C(\C)CC/C=C(\C)CCC(=O)O)C(=O)OC2 | inactive | –
CC12CC34C=CC(=O)C(C)(CCC(=O)O)C3C(CC1C4)O2 (stereo not given) | inactive | –
COC(=O)c1cc(CN2CCN(C(=N)N)CC2)cc(C(=O)N2CCN(C(=O)c3ccc(C(=N)N)cc3)CC2)c1 | inactive | –
C=C1C(OC(C)=O)C(=O)C2C(C)(C)C(OC(C)=O)CCC2(C)C1CC(OC(C)=O)/C(C)=C/COC(C)=O (stereo not given) | inactive | –
COC(=O)C1=COC(OC2OC(CO)C(O)C(O)C2O)C2C1CC(OC(=O)C(O)CC(=O)O)C2C (stereo not given) | inactive | –
CON(C)C(=O)N1N=C(c2cc(F)ccc2F)S[C@@]1(CCCN)c1ccccc1 | inactive | –
O=c1c2cccnc2n(-c2cccc([N+](=O)[O-])c2)c(=O)n1Cc1ccncc1 | inactive | –
CC(=O)N1CCN(NC(=O)c2ccc(F)cc2)CC1 | inactive | –
CC(NCc1ccc(OCc2cccc(F)c2)cc1)C(N)=O (stereo not given) | inactive | –
Nc1ccn([C@@H]2C(F)=C(CO)[C@@H](O)[C@H]2O)c(=O)n1 | inactive | –
